The full ranking holds about 33,000 sequences; the median of “e-score” is about -0.05, and the highest 2% start at about 0.38. The sample as a whole holds a higher share of the highest values than the screen did.

This test has as its target T1, SIX1-Q177R homeodomain (human, UniProt Q15475 108-198, Q177R).
T1 sequence: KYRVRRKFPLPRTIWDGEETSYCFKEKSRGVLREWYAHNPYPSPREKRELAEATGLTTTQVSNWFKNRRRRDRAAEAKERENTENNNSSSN
Kind of test: universal protein binding microarray; Universal all-10-mer PBM (8x60K, AMADID 030236), 300 nM GST-tagged protein, Alexa Fluor 488 anti-GST; buffer, salt, pH and temperature not stated (as in Berger); high values mean tight binding. Conditions: protein: ivt; tags: N-terminal GST; dsDNA, one strand shown. The procedure, abridged:
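Homeodomains carrying a GST tag were produced by in vitro transcription/translation, then quantified by anti-GST western blot against a recombinant GST standard curve. Duplicate applications at 300 nM final concentration were made to universal 'all 10-mer' protein binding microarrays in 8×60K format. The Universal PBM Analysis Suite was used to express binding as 8-mer E-scores.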
Regarding GACCTCAC, the binding signal turned out to be 0.161 ± 0.0365 E-score.
For CACCAAGG, the binding signal is 0.265 ± 0.0125 E-score.
Turning to AGTGTACG, the binding signal was found to be 0.407 ± 0.00139 E-score.
Consider TACACGTA, for which the binding signal was 0.355 ± 0.0208 E-score.
On to ACCCAACA, for which the binding signal is 0.251 ± 0.0117 E-score.
As for ACGGATCA, the binding signal is 0.172 ± 0.0172 E-score.
Take ATCGGCAC: the binding signal came to 0.175 ± 0.0126 E-score.
As for AATCGTGT, the figure is 0.369 ± 0.0106 E-score; as for AGTGGATC, 0.216 ± 0.0109 E-score; as for CGGTGCTA, 0.2 ± 0.00414 E-score.
For CTACCACA, the binding signal stood at 0.154 ± 0.0418 E-score.
As for GGGAGTAC, the binding signal is 0.2586 ± 0.000728 E-score.
For ACTGCATA, the binding signal amounted to 0.2138 ± 0.00024 E-score.
Consider GTGCCAAC, for which the binding signal is 0.156 ± 0.0339 E-score.
Turning to AACACGTC, the binding signal is 0.309 ± 0.0249 E-score.
ACGGGTGC: the binding signal stood at 0.237 ± 0.00406 E-score.
For GGGTGTAA, the binding signal stood at 0.478 ± 0.01 E-score.
As to GACCCCCA, the binding signal was 0.233 ± 0.0487 E-score.
As for CCGAATAC, the figure is 0.163 ± 0.00356 E-score.
In the case of ACCCGGGG, the binding signal is 0.297 ± 0.0213 E-score.
As for TCACTACA, the binding signal is 0.225 ± 0.0148 E-score.
Turning to CACGGTAC, the binding signal was 0.186 ± 0.0635 E-score.
Regarding GGGTGCGA, the binding signal was 0.181 ± 0.00744 E-score.
As to ACACTAAT, the binding signal amounted to 0.333 ± 0.0159 E-score.
On to CGCTACAC, for which the binding signal came out at 0.4023 ± 0.0021 E-score.
ACCGTGTG: the binding signal amounted to 0.259 ± 0.0453 E-score.
Consider AACACGAG, for which the binding signal turned out to be 0.361 ± 0.00448 E-score.
CCGACACA: the binding signal came out at 0.295 ± 0.0445 E-score.
Regarding ACACATAG, the binding signal amounted to 0.155 ± 0.0872 E-score.
Turning to CCCGGGGA, the binding signal stood at 0.206 ± 0.0149 E-score.
Regarding AGGTGTGC, the binding signal stood at 0.322 ± 0.019 E-score.
With ACACTGCT, the binding signal worked out at 0.339 ± 0.0327 E-score.
As to GCTGACAC, the binding signal is 0.444 ± 0.00725 E-score.
Turning to CCCGGTGC, the binding signal was found to be 0.154 ± 0.0105 E-score.
As for CACCCCCA, the figure is 0.368 ± 0.0341 E-score.
As for GGTGTTGA, the binding signal is 0.4626 ± 0.00453 E-score.
AAGACCCC: the binding signal turned out to be 0.172 ± 0.0514 E-score.
Take AACAGGGG: the binding signal worked out at 0.17 ± 0.00571 E-score.
Regarding CACAGGAG, the binding signal stood at 0.168 ± 0.00689 E-score.
As for TCCATGGA, the figure is 0.1596 ± 0.000424 E-score.
As to AAGGGGTC, the binding signal stood at 0.17 ± 0.00583 E-score.
As for AACCCCAT, the binding signal was found to be 0.169 ± 0.00626 E-score.
Take ACCTCGGG: the binding signal is 0.273 ± 0.0151 E-score.
Regarding ATTACACC, the binding signal was 0.479 ± 0.0126 E-score.
As for ATTATACA, the binding signal worked out at 0.165 ± 0.0294 E-score.
For CACGGGAC, the binding signal came out at 0.163 ± 0.0415 E-score.
For AGCGTGTC, the binding signal is 0.393 ± 0.00925 E-score.
The result for ATTGTGTC reads 0.219 ± 0.0744 E-score; that for ACGACACT, 0.4277 ± 0.00127 E-score; that for GTGTATAA, 0.376 ± 0.0114 E-score.
On to AAGGGATC, for which the binding signal came to 0.194 ± 0.0447 E-score.
In the case of GGTACACC, the binding signal was 0.4848 ± 0.00354 E-score.
For the sequence GTACACAA, the binding signal was found to be 0.308 ± 0.0492 E-score.
Regarding ACACTCGC, the binding signal was 0.385 ± 0.0258 E-score.
As for ACCGACCC, the binding signal worked out at 0.192 ± 0.0372 E-score.
Take CCCCCGAA: the binding signal turned out to be 0.238 ± 0.0222 E-score.
On to CCGGACGA, for which the binding signal worked out at 0.185 ± 0.0376 E-score.
With AGGTGTTA, the binding signal is 0.463 ± 0.00921 E-score.
On to AGGGTGTA, for which the binding signal was 0.475 ± 0.00846 E-score.
The result for CCACACTC reads 0.308 ± 0.014 E-score.
Turning to AGTGTATA, the binding signal was determined as 0.359 ± 0.0244 E-score.
As to ATGACCCC, the binding signal came to 0.318 ± 0.0237 E-score.
Consider AGACACTC, for which the binding signal is 0.3634 ± 0.00141 E-score.
As for GAGTCATA, the figure is 0.184 ± 0.0258 E-score.
With TAACACTA, the binding signal came out at 0.384 ± 0.0373 E-score.
Consider AACACTCC, for which the binding signal is 0.379 ± 0.0156 E-score.
Regarding AGATTACA, the binding signal was determined as 0.23 ± 0.00802 E-score.
On to CTCAGACA, for which the binding signal was 0.189 ± 0.00366 E-score.
As to GAGACACC, the binding signal turned out to be 0.462 ± 0.0147 E-score.
For CTCTTACA, the binding signal stood at 0.183 ± 0.018 E-score.
Take CGTATCCA: the binding signal worked out at 0.159 ± 0.0161 E-score.
For the sequence CACACTCC, the binding signal is 0.291 ± 0.0144 E-score.
As to ACCATCCA, the binding signal was found to be 0.215 ± 0.0116 E-score.
Turning to AACTCCGG, the binding signal was found to be 0.161 ± 0.0108 E-score.
In the case of AATTGGGG, the binding signal stood at 0.17 ± 0.027 E-score.
In the case of CAGGGTAA, the binding signal was 0.21 ± 0.00942 E-score.
For AGTGTAGA, the binding signal came out at 0.369 ± 0.0196 E-score.
As for CACCATCA, the binding signal stood at 0.231 ± 0.0313 E-score.
Turning to GACTCCTC, the binding signal amounted to 0.166 ± 0.0214 E-score.
In the case of CACGCCGA, the binding signal turned out to be 0.194 ± 0.0137 E-score.
For CACTCTAC, the binding signal came out at 0.291 ± 0.0135 E-score.
Take CAGGTGTA: the binding signal was 0.464 ± 0.00823 E-score.
With ACACGAAT, the binding signal was 0.31 ± 0.00916 E-score.
For the sequence CACCCTAC, the binding signal is 0.387 ± 0.01 E-score.
As for AGTTAGGA, the figure is 0.153 ± 0.019 E-score.
As for CCCCCATA, the figure is 0.192 ± 0.0334 E-score; as for CAACGCCA, 0.175 ± 0.0166 E-score; as for CACCTCCG, 0.344 ± 0.00638 E-score.

The values above are taken from paper PMC10668032, “Altered binding affinity of SIX1-Q177R correlates with enhanced WNT5A and WNT pathway effector expression in Wilms tumor”.
